# High-throughput results: PubChem, National Center for Advancing Translational Sciences (NCATS)
# FMDV inh: antivirals against foot and mouth disease virus | FMDV antiviral cell-based qHTS | actives 1.2% (n = 410,000) | Potency, µM (titrated, usually from 57.9 µM), inactives show at the top dose activity change, negative = inhibition, actives largely listed as inhibitors; calls by dose curve; tested in HEK293T cells; note: read-out not given here; potency is the fitted concentration of half-maximal effect; nearly all actives have a fitted effect of over 45% in size
# Marburg entry inh: blocks Marburg virus binding to or entry into cells. Marburg virus pseudotyped entry inhibition, cell reporter. Potency, µM (titrated, usually from 37.8 µM), for the others: at the highest dose activity change, negative = inhibition, usual class: inhibitors. actives 1.8% (n = 300,000); calls by dose curve; tested in HEK293 cells; note: potency is the fitted concentration of half-maximal effect
# Lassa entry inh: Lassa virus entry inhibition; Lassa virus pseudotype entry inhibition, cell reporter; Potency, µM (titrated, usually from 37.9 µM), for inactives: top-dose activity change, negative = inhibition, usual class: inhibitors; actives 1.2% (n = 300,000); calls by dose curve; tested in HEK293 cells; note: potency is the fitted concentration of half-maximal effect; nearly all actives have a fitted effect of over 50% in size
# HCV inhibitor: HCV inhibition. Huh7.5.1 HCVcc-Cre infection, luciferase reporter, 44 h. actives 3.4% (n = 340,000). Potency, µM (doses to about 41.8 µM), for the others: at the highest dose activity change, negative = inhibition, actives largely listed as inhibitors; active = well fitted inhibition curve with a large enough effect; inconclusive = small, poorly fitted or top-dose-only effect, or another doubt; inactive = no such curve, though single readings can be large or run the other way; note: potency is the fitted concentration of half-maximal effect
#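 Infectious HCV cell culture screen: compound-treated cells (1,000/well, pre-plated 4 h) are infected with HCVcc-Cre at roughly 0.5 moi and grown 44 h. Infection is quantified by luciferase signal after 15 min substrate incubation at room temperature.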
# HCMV antiviral: inhibitors of human cytomegalovirus | actives 4.5% (n = 410,000) | activity change, negative = inhibition, % at 57.5 µM | HFF cells, HCMV-luciferase reporter, 72 h; stronger effect = lower value; in the data active = activity change below about -60%; inconclusive = no clear call, values can overlap the other calls; inactive = above about -39%
#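 Steps: HFFs plated, 16 h 37C; compounds added; HCMV-luciferase added to MOI 1 PFU/cell; 72 h 37C; OneGlo reagent, 5 min room temperature; luminescence read, normalized to controls.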
# Active calls of the source: *; ? = inconclusive; . = no result shown; [ ] = remark or other dose. Only some compounds are listed: those with a hit (about 7.9% of all), similar ones and a draw of the others. % is set by controls: 0 for no effect and ±100 for the full control effect.
SMILES,FMDV inh,Marburg entry inh,Lassa entry inh,HCV inhibitor,HCMV antiviral
CCOC(=O)Cn1c(C(F)(F)F)nc2nc(Cl)c(Cl)nc21,?,-19.9%,-13.8%[46.1 µM],?,-98.2*
CC(C)c1ccc(NC(=O)c2ccc(CN3CC(=O)N4CCCCC4C3=O)cc2)cc1 (stereo not given),-23.9%,.,12.0%[46.1 µM],.,25.8
CC(C)c1nc2oc3c(NCC4CCCO4)ncnc3c2c2c1CCC2 (stereo not given),?,?,?,11.2µM*,-5.0
CCOC(=O)c1ccc(N=c2scc(C)n2CC)cc1,-0.9%,5.62µM*,?,14.2%,-37.2
CC(C)c1cc(C(=O)N2CCCC(N3CCN(c4ccc(F)cc4)CC3)C2)no1 (stereo not given),25.8%,-16.5%[46.1 µM],?,?,26.5
Cc1cccc(CNC(=O)C(C)n2nc(C)c3c(C)n(-c4ccccc4)nc3c2=O)c1 (stereo not given),-25.1%,-21.4%[46.1 µM],-24.5%[46.1 µM],10µM*,-8.6
CSc1nnc(NC(=O)c2nc(S(=O)(=O)Cc3ccccc3)ncc2Cl)s1,6.31µM*,?,?,12.6µM*,-101.7*
CCNc1nc(NCC)nc(N/N=C/c2ccc([N+](=O)[O-])o2)n1,-19.1%,?,-16.6%,-27.6%,?
O=C(Cc1cccs1)N/N=C/c1ccccc1,19.4%,-4.7%[46.1 µM],?,-4.3%,55.2
COc1cc(C=NNc2ncnc3c2cnn3Cc2ccccc2)ccc1O,.,.,7.91µM*,.,.
CCCc1nc2oc3c(NCC4CCCO4)ncnc3c2c2c1COC(C)(C)C2 (stereo not given),-22.4%,-24.0%,9.9%,?,-12.6
CN(c1ccccc1)S(=O)(=O)c1cccc(C(=O)Nc2cccc(C(=O)NC3CC3)c2)c1,?,-28.6%,-33.3%,?,-19.2
Cc1ccccc1-c1cc(C(=O)Nc2sc(C)c(C)c2C(N)=O)c2ccccc2n1,?,?,15.8µM*,4.47µM*,-23.2
Cc1ccc(C)c2c1[nH]c1ccccc12,-1.0%,7.0%,-4.9%,7.94µM*,22.3
O=C(CSc1nnc(Cn2nnc3ccccc32)o1)N(Cc1ccc(F)cc1)c1ccccc1,.,?,?,1.58µM*,-99.8*
N=c1n(CCN2CCCCC2)c2ccccc2n1CC(O)c1ccc(Cl)c(Cl)c1 (stereo not given),.,5.8µM*,?,12.6µM*,-97.2*
CC1CCCC(NC(=S)Nc2ccc(SC(F)F)cc2)C1C (stereo not given),-27.0%,?,?,31.6µM*,?
Cc1ccc2[nH]c(CSc3nnc(NC(=O)c4ccccc4F)s3)cc(=O)c2c1,?,.,-0.1%[46.1 µM],.,-11.1
CCCn1c(COc2ccc(C(=O)O)cc2)nc2ccccc21,-16.6%,.,.,8.8%,-2.1
CCn1cnc2c(Nc3cccc(Cl)c3)nc(N[C@@H]3CCCC[C@@H]3N)nc21,.,11.6µM*,8.2µM*,.,.
CN1CCN(C(=O)c2cc3nc(-c4ccccc4)cc(-c4ccccc4)n3n2)CC1,73.4%,-19.3%,13.9%,11.2µM*,-2.2
COc1ccc(CNCC(O)(c2ccc(Cl)cc2)c2ccc(Cl)cc2)cc1,-17.1%,?,?,?,36.7
Cc1ccc(-c2csc3nc(SCC(N)=O)n(Cc4ccccc4)c(=O)c23)cc1,31.6µM*,?,-30.0%,?,-28.0
CCc1ccc(/C=C2\SC(=S)N(CCCC(=O)Nc3ccc(C(=O)O)cc3)C2=O)cc1,-3.0%,.,.,31.9%,-92.5*
Cc1cccc(NC(=O)c2ccc(-n3cnc4cccnc43)cc2)c1C,10.5%,.,24.5%[46.1 µM],.,-9.1
C/C(=N\NC(=O)c1nnn(-c2nonc2N)c1CN(C)c1ccccc1)c1ccc(O)cc1,-9.8%,.,.,-0.5%,-60.5*
CCc1ccccc1N1CC(C(=O)N2Cc3ccccc3CC2C(N)=O)CC1=O (stereo not given),-8.6%,.,.,-17.7%,-13.3
Cc1ccsc1/C=N/N1CCN(c2ccccc2)CC1,46.9%,3.0%,?,-7.1%,37.8
COc1ccc(CNCCC(c2ccc(F)cc2)c2ccc(OC)cc2)cc1 (stereo not given),-9.8%,11.2µM*,12.6µM*,?,-22.4
CC1CCCC(C)N1C(=O)COC(=O)C12CC3CC(CC(Cl)(C3)C1)C2 (stereo not given),-16.8%,.,.,-6.5%,-62.6*
